Compounds without any hit were thinned out: in the full panel of roughly 83,000, 20% have a hit.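 Interpretation: 100, growth as untreated; towards 0, rising growth inhibition; 0, no net growth; 0 to -100, cell death. Compounds scoring below 10 were considered active.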 Active and inactive are the calls of the source.
Key:
Test in all cases: NCI-60 one-dose screen, 48 h (100 = growth as untreated, 0 = no growth, -100 = all killed)
Conditions in all cases: 10 µM unless noted
[1] = test system: NCI-H23 lung
[2] = test system: NCI-H226 lung
[3] = test system: NCI-H322M lung
[4] = test system: HOP-62 NSCLC
[5] = test system: NCI-H460 lung
[6] = test system: HOP-92 NSCLC
[7] = test system: NCI-H522 lung
[8] = test system: A549/ATCC NSCLC
[9] = test system: 786-0 renal
[10] = test system: COLO 205 colon
[11] = test system: DU-145 prostate
[12] = test system: K-562 leukemia
[13] = test system: MALME-3M melanoma
[14] = test system: MDA-MB-231 breast
[15] = test system: RXF 393 renal
[16] = test system: SF-268 CNS
[17] = test system: SF-295 CNS
[18] = test system: SF-539 CNS
[19] = test system: UACC-257 melanoma
[20] = test system: M14 melanoma

Measured: growth

O=C1CCC23OC(C(O)c4ccccc4N12)C1C(Br)=NOC13 (stereo not given)
inactive: [1] 99.1% | [2] 110% | [3] 107% | [4] 96.8% | [5] 110% | [6] 109% | [7] 99.9% | [8] 99.7% | [9] 94.6% | [10] 108% | [11] 107% | [12] 96.3% | [13] 102% | [14] 105% | [15] 114% | [16] 91.9% | [17] 106% | [18] 93.3% | [19] 98.1% | [20] 104%

Fc1ccc(N/N=C/c2ccc(-n3cccn3)cc2)cc1
inactive: [1] 90.7% | [2] 92.3% | [3] 99.9% | [4] 82.1% | [5] 106% | [6] 105% | [7] 77.2% | [8] 93.7% | [9] 104% | [10] 98.1% | [11] 93.8% | [12] 93.3% | [13] 106% | [14] 80.1% | [15] 105% | [16] 81.3% | [17] 87.6% | [18] 100% | [19] 118% | [20] 88.8%

COc1ccc2[nH]c(=O)c(/C=C/C(=O)/C=C/c3ccc(O)c(OC)c3)cc2c1
inactive: [2] 36.8% | [3] 78.8% | [4] 85% | [5] 20.1% | [6] 98.3% | [7] 29% | [8] 22.6% | [10] 29.6% | [13] 52.8% | [14] 18.3% | [17] 17.5% | [19] 40.3%
active: [1] 5.43% | [9] -42.7% | [11] 8.26% | [12] 4.67% | [15] -76.7% | [16] 9.98% | [18] 8.47% | [20] -32.4%

NC(=O)CN1C(=O)c2ccccc2C1=O
inactive: [1] 98.8% | [2] 101% | [3] 99.1% | [4] 101% | [5] 106% | [6] 96.7% | [7] 88.3% | [8] 103% | [9] 102% | [10] 110% | [11] 101% | [12] 96% | [13] 97.5% | [14] 101% | [15] 114% | [16] 97.3% | [17] 95.3% | [18] 106% | [19] 106% | [20] 102%

C=C1C(=O)O[C@H]2[C@H]1CC/C(COC(=O)n1ccnc1)=C\CC[C@@]1(C)O[C@@H]21
inactive: [1] 91.1% | [2] 92.4% | [3] 113% | [4] 92.5% | [5] 104% | [6] 94.4% | [7] 31.9% | [8] 93% | [9] 102% | [10] 64.6% | [11] 96.8% | [12] 86.7% | [13] 90.8% | [14] 95.9% | [15] 102% | [16] 110% | [17] 100% | [18] 102% | [19] 90.7% | [20] 84.3%

Oc1ccc(CNNc2ccnc3c(O)cccc23)c2cccnc12
active: [12] 9.71%
inactive: [1] 31.6% | [2] 86.7% | [3] 47.8% | [4] 25.2% | [5] 12.3% | [6] 54.3% | [7] 13% | [8] 26.5% | [9] 39% | [10] 64.8% | [11] 43.4% | [13] 66.7% | [14] 37.4% | [15] 59.6% | [16] 37.6% | [17] 17.7% | [18] 32.2% | [19] 38.3% | [20] 30.9%

COc1cc(C(=O)Nc2cc(OC)c3ccn(C)c3c2)cc2c1C[C@]1(C)CC[C@@H](O)C(C)(C)[C@H]1O2
inactive: [1] 30.3% | [2] 76.7% | [3] 57.3% | [4] 11.7% | [5] 14% | [8] 24.1% | [11] 32.1% | [13] 31% | [14] 30.6% | [16] 27.3% | [19] 32.5%
active: [6] 8.71% | [7] -3.97% | [9] 0.587% | [10] 3.69% | [12] 9.98% | [15] -32.8% | [17] -44.2% | [18] -26.1% | [20] -32.7%

CNCc1cccc2c1OCCOCCOCCN(CCN1CCOCC1)S(=O)(=O)c1ccc(cc1)-c1cnc(N)c(n1)C(=O)N2
inactive: [1] 42.3% | [2] 78.4% | [3] 49.8% | [4] 100% | [5] 30.7% | [6] 87.9% | [7] 49% | [8] 46.4% | [9] 10.6% | [10] 22.3% | [11] 45.7% | [12] 12.6% | [13] 93.8% | [14] 94.1% | [15] 14.8% | [16] 68% | [17] 68.1% | [18] 24.1% | [19] 98.7% | [20] 26.4%

O=C(O)c1cn(C2CC2)c2cc(N3CCN(Cc4nnc(Nc5ccccc5)o4)CC3)c(F)cc2c1=O
inactive: [1] 105% | [2] 108% | [3] 93.5% | [4] 99.8% | [5] 104% | [6] 104% | [7] 92.7% | [8] 98.3% | [9] 94.9% | [10] 104% | [11] 103% | [12] 84.4% | [13] 89.1% | [14] 109% | [15] 118% | [16] 90.2% | [17] 102% | [18] 99.4% | [19] 106% | [20] 95.7%

Sc1cccc2cccnc12
active: [5] 6.81% | [7] -12.6% | [12] 9% | [20] -3.55%
inactive: [1] 55.4% | [2] 55.7% | [3] 36.3% | [4] 36.7% | [6] 95.6% | [8] 19.1% | [9] 31.5% | [10] 24.4% | [11] 27.1% | [13] 10.9% | [14] 33.8% | [15] 13.4% | [16] 34.1% | [17] 47.1% | [18] 53.8% | [19] 24.3%

COc1cc(NC(=O)c2cc(O)c(C/C=C(\C)CCC=C(C)C)c(O)c2)cc2c1O[C@]1(C)CC[C@@H](O)C(C)(C)[C@H]1C2
inactive: [1] 25.1% | [2] 38% | [3] 41.5% | [4] 12.1% | [5] 11.4% | [7] 12.8% | [8] 14.5% | [11] 20.3% | [16] 15.7% | [19] 34.4%
active: [6] -9.24% | [9] -19% | [10] -22.3% | [12] 0.252% | [13] -18.5% | [14] -33.7% | [15] -38.7% | [17] -8.51% | [18] -51.2% | [20] -15.4%

COc1cc([C@H](C)c2ccc3ccccc3c2)cc(OC)c1OC
inactive: [1] 30.1% | [2] 68.2% | [3] 55.9% | [4] 36.7% | [6] 66.3% | [7] 10.1% | [8] 24.6% | [9] 39.6% | [11] 17.6% | [13] 64% | [14] 33.8% | [16] 55.3% | [17] 13.5% | [19] 51.4% | [20] 17.5%
active: [5] 8.84% | [10] -3.69% | [12] 8.51% | [15] -10.5% | [18] -19.3%

CCCCn1c2cc(OCc3cn(-c4ccc(Cl)cc4)nn3)ccc2c2ccnc(C)c21
active: [9] -10.3%
inactive: [1] 32.4% | [2] 52.3% | [3] 56.6% | [4] 41.2% | [5] 21.5% | [6] 36.9% | [7] 24.2% | [8] 42.1% | [10] 21.9% | [11] 72.5% | [12] 14.4% | [13] 53.9% | [14] 16.7% | [15] 47.6% | [16] 74.6% | [17] 40.2% | [18] 55% | [19] 33.6% | [20] 40.6%

CC(=O)OCC1OC(OC2C(COC(C)=O)OC(OCCC[S-])C(OC(C)=O)C2OC(C)=O)C(OC(C)=O)C(OC(C)=O)C1OC(C)=O.[Au+].c1ccc(CN2[CH-]N(Cc3ccccc3)C(c3ccccc3)=C2c2ccccc2)cc1 (stereo not given)
active: [6] -11.4% | [7] -30.8% | [9] 9.05% | [10] -37.4% | [12] 4.75% | [13] -8.9% | [14] -34.7% | [17] 7.32%
inactive: [1] 12.1% | [2] 25.3% | [3] 52% | [4] 31.8% | [5] 15% | [8] 23.2% | [11] 26.1% | [15] 25.7% | [16] 40.1% | [18] 35.6% | [19] 12.5% | [20] 25%

Cc1c(C(=O)Nc2nc3ccccc3[nH]2)cnn1-c1ccccn1
inactive: [1] 101% | [2] 104% | [3] 111% | [4] 107% | [5] 103% | [6] 135% | [7] 76.2% | [8] 86.3% | [9] 107% | [10] 126% | [11] 112% | [12] 93.5% | [13] 106% | [14] 109% | [15] 105% | [16] 107% | [17] 102% | [18] 98.9% | [19] 82.4% | [20] 111%

— PubChem BioAssay (NCI)
